# Only some compounds are listed: those with a hit (about 10% of all), similar ones and a draw of the others.
# GPT2 inh: GPT2 alanine aminotransferase inhibition | Q8TD30 | Recombinant GPT2, coupled pyruvate oxidase/HRP Amplex Red fluorescence | Potency, µM (titrated, usually from 57.7 µM), inactives show at the highest dose activity change, negative = inhibition, most hits filed as inhibitors | 100,000 compounds, 0.25% hits | AID 1671188; further: on the % scale 0 is the no-effect control and ±100 the full control effect; nearly all actives have a fitted effect of over 60% in size
#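 Fluorescence of coupled pyruvate oxidase/HRP/Amplex Red system (50uM Amplex, 30 min, dark) reports pyruvate formed by GPT2. Enzyme reaction: 10ng/uL GPT2, 2mM L-alanine, 250uM a-KG, 30 min room temperature, pH 7.5; 50uM AOA control.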
# hNpr1 antagonist: blocks ANP-stimulated signaling of human Npr1 receptor | P16066 | HEK293 hNpr1 GloSensor cGMP, ANP-stimulated luminescence | Potency, µM (top dose mostly 46.3 µM), for inactives: at the highest dose activity change, negative = inhibition, usual class: inhibitors | 76,000 compounds, 1.6% hits | AID 1347048; calls by dose curve; further: on the % scale 0 is the no-effect control and ±100 the full control effect; nearly all actives have a fitted effect of over 60% in size
#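 HEK293 cells stably expressing human Npr1 and cGMP GloSensor pGS-40F, loaded 2 h with 2% GloSensor reagent, given compound 30 min at room temperature. Luminescence read before and 20 min after 0.1 nM hNppA.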
# FLuc inh-1: Photinus pyralis luciferase inhibition | 76,000 compounds, 2.5% hits | purified P. pyralis luciferase, luminescence, biochemical | Potency, µM (series often up to 115 µM), actives largely listed as inhibitors | AID 1347043 | P08659; further: on the % scale 0 is the no-effect control and ±100 the full control effect; nearly all actives have a fitted effect of over 65% in size
# Target sequence (P08659 whole entry, looked up): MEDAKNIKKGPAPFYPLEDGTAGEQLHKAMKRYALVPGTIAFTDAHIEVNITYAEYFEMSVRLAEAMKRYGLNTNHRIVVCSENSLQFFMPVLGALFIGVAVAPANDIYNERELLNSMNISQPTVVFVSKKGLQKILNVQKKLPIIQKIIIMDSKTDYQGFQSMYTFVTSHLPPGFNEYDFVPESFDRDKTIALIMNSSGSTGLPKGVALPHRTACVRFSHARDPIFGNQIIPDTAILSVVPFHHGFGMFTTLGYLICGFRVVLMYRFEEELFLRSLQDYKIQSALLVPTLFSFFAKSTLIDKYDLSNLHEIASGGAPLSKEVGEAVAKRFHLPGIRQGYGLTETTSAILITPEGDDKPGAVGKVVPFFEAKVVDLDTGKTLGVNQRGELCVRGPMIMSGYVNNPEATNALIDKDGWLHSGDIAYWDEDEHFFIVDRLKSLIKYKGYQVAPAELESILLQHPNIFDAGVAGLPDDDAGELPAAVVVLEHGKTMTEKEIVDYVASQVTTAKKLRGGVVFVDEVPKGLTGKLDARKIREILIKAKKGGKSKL
#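 Purified P. pyralis luciferase (10nM final) in 50mM Tris acetate pH 7.5, 10mM Mg acetate, 0.01% Tween-20, 0.05% BSA with 10uM D-luciferin and 10uM ATP. Compounds titrated qHTS. Luminescence imaged on CCD.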
# 3T3 cytotox: NIH 3T3 cell cytotoxicity; Potency, µM (highest dose often 96.7 µM), without a hit: at the top dose activity change, negative = cytotoxicity, usual class: inhibitors; 94,000 compounds, 4.3% hits; NIH 3T3 viability, CellTiter-Glo ATP luminescence, 48-72 h; AID 1345082; further: on the % scale 0 is the no-effect control and ±100 the full control effect; nearly all actives have a fitted effect of over 55% in size
#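 Cells were seeded at 400 per well, treated with pin-transferred compound, and kept 48 or 72 hr at 37 °C before CellTiter-Glo addition and luminescence imaging of cellular ATP.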
# HEK293 tox: kills HEK 293 cells. Potency, µM (doses to about 115 µM), without a hit: at the top dose activity change, negative = cytotoxicity, most hits filed as inhibitors. 94,000 compounds, 6.6% hits. HEK 293 viability, ATP luminescence (CellTiter-Glo), 48-72 h; further: on the % scale 0 is the no-effect control and ±100 the full control effect; nearly all actives have a fitted effect of over 60% in size
#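 Cells seeded first (HEK 293, 250 cells/well), then compound added by pintool. Incubation ran 48 or 72 hr at 37 degree Celsius. CellTiter-Glo was added and luminescence imaged after 10 min at room temperature.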
# FLuc SDR -ATP: stabilizes firefly luciferase without ATP; shares compounds with FLuc inh-1; Purified FLuc-C-HiBiT, Nano-Glo HiBiT luminescence, no ATP; Potency, µM (highest dose often 32.7 µM), for inactives: at the highest dose activation (signal gain), most hits filed as activators; 1,300 compounds, 7.8% hits; AID 1963318; further: nearly all actives have a fitted effect of over 55% in size
# FLuc SDR ATP: firefly luciferase binding stabilization, ATP added | shares compounds with FLuc inh-1 | purified FLuc-C-HiBiT + ATP, HiBiT complementation luminescence | Potency, µM (top dose mostly 32.7 µM), inactives show at the highest dose activation (gain of signal), usual class: activators | 1,300 compounds, 8.7% hits | AID 1963319;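 further: signal reports ligand binding via conformational change of the enzyme rather than luciferase catalysis; % of control where 0% means no effect; nearly all actives have a fitted effect of over 55% in size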
# FLuc inh-2: blocks firefly luciferase enzymatic activity | shares compounds with FLuc inh-1 | purified FLuc-C-HiBiT enzyme, luciferin luminescence | Potency, µM (highest dose often 32.7 µM), inactives show at the top dose activity change, negative = inhibition, most hits filed as inhibitors | 1,300 compounds, 42% hits | AID 1963320; further: on the % scale 0 is the no-effect control and ±100 the full control effect; nearly all actives have a fitted effect of over 70% in size
# The depositor's hits bear a star; i = inactive; ? = inconclusive; / = not tested or not shown; [ ] = dose if it differs, or a comment. Unless noted, the call rests on the fitted dose curve; in most records, active means well fitted curve in the direction sought with a large enough effect; inconclusive means small, poorly fitted or top-dose-only effect, or another doubt; inactive means no such curve, though single readings can be large; an effect the other way counts as inactive or inconclusive. Potency means the concentration at half of the fitted maximal effect.
SMILES,GPT2 inh,hNpr1 antagonist,FLuc inh-1,3T3 cytotox,HEK293 tox,FLuc SDR -ATP,FLuc SDR ATP,FLuc inh-2
O=C(NCc1cccc(C(F)(F)F)c1)c1ccc2nnc(-c3cccc(C(F)(F)F)c3)n2c1,-21%,/,/,?,?,/,/,/
Cc1c(-c2ccccc2F)[nH]c2ccc(CNC(=O)C3CCCN(C(N)=O)C3)cc12 (centres undefined),-13%,-5%,3.5µM*,?,?,31%,?,5.6µM*
CN(C(=O)OC(C)(C)C)c1ccc(-c2nc3ccccc3s2)cc1,/,/,/,/,/,1.4µM*,0.35µM*,0.099µM*
COc1ccccc1Cn1c(=O)c(C(=O)NCCc2ccc(Cl)cc2)nc2cccnc21,-12%,/,/,?,?,/,/,/
Cc1cccc(C(=O)Nc2nc3c(s2)CCCC3)c1,/,/,/,/,/,?,?,2.5µM*
CCN1CC2(CCN(C(=O)COC(C)C)CC2)CC(c2ccccc2)C1=O (centres undefined),i,-7%,i,0%,1%,/,/,/
CCc1ccc2oc(-c3ccc(C)c(NC(=O)c4ccc(C#N)cc4F)c3)nc2c1,/,/,/,/,/,17%,13%,-15%
CCOC(=O)C1(C)C=C(Nc2cccc(C(=O)O)c2)C(=O)N1c1ccccc1 (centres undefined),/,/,/,/,/,10%,?,?
O=C(c1cc(-c2cccnc2)nc2ccccc12)N1CCCC2(CCOC2)C1 (centres undefined),i,-2%,i,-28%,-23%,/,/,/
O=C(c1cc(F)ccc1Cl)N1CCCC1c1nncn1Cc1ccncc1 (centres undefined),i,4%,i,-3%,-3%,/,/,/
O=C(NC1CCCN(C2CCCCCC2)C1)c1ccccc1C(F)(F)F (centres undefined),i,5%,i,i,-9%,/,/,/
COc1ccc(CNC(=O)Cn2c(C)cc3nc4n(c(=O)c32)CCC4)cc1,i,6%,i,i,12%,/,/,/
C=CCCC(=O)N1CCOc2c(O)cc(-c3nc4ccccc4s3)cc2C1,-2%,-26%,?,?,50µM*,12%,9%,-17%
Cc1noc(C)c1[S+](=O)([O-])N1CCN(Cc2ccccc2-c2ccccc2F)CC1,i,/,/,?,?,/,/,/
NC(=O)C1CCCN(c2ncnc3c2cnn3-c2ccccc2)C1 (centres undefined),/,/,/,/,/,?,?,11µM*
CC1=C[C@@H](CNC(=O)CC(C)(C)CC(=O)O)[C@H](C(C)C)C[C@H]1Cc1nc2ccccc2n1C,-6%,7%,i,?,-18%,/,/,/
CN(Cc1cccnc1)c1ccc(-c2nc(COc3ccccc3)no2)cn1,-7%,10µM*,7.9µM*,?,25µM*,18%,18%,?
CN(C)c1cccc(C(=O)Nc2ccc(-c3nc4ccccc4s3)cc2)c1,/,/,/,/,/,30%,?,?
COc1ccc(-c2noc(Nc3ccc(OC)c(OC)c3)n2)cc1,i,-14%,7.9µM*,?,28µM*,19%,12%,?
O=C(Nc1cc(C2CC2)nn1-c1ccccc1)c1ccccc1Cl,-3%,/,/,-14%,-18%,/,/,/
Cc1cnc(-c2ccncc2)n1C1CCN(C(=O)CCCc2ccccc2)C1 (centres undefined),i,/,/,-29%,-14%,/,/,/
COc1ccc(-c2noc(-c3ccc(C)cc3Cl)n2)cc1OC,/,/,/,/,/,20%,12%,?
CN1CC2(CCCN(CC3CC3)C2)c2cc(C(=O)NCCc3ccccn3)ccc21 (centres undefined),i,-14%[70.6 µM],i,-20%[138 µM],?,/,/,/
CCC(CC)COC(=O)[C@H](C)N[P@](=O)(OC[C@H]1O[C@@](C#N)(c2ccc3c(N)ncnn23)[C@H](O)[C@@H]1O)Oc1ccccc1,/,/,/,/,/,7%,5%,-6%
CCOc1ccc(C(=O)NC2CCN(c3cnn(CC4CC4)c(=O)c3)CC2)cc1,i,-4%,i,-15%,-7%,/,/,/
SMILES,GPT2 inh,hNpr1 antagonist,FLuc inh-1,3T3 cytotox,HEK293 tox,FLuc SDR -ATP,FLuc SDR ATP,FLuc inh-2
CCNC(=O)N1CC(Oc2ccc(-c3nc(-c4ccccc4)no3)cc2)C1,1%,0.25µM*,0.63µM*,-34%,?,19%,19%,?
CC(C)(C)n1nnnc1C1CC2(CCOCC2)C(=O)N1Cc1ccco1 (centres undefined),i,-5%,i,-14%,-10%,/,/,/
O=C(NCCc1ccccc1)c1cn2cc(-c3cccc(C(F)(F)F)c3)sc2n1,i,/,/,-12%,?,/,/,/
CN1CCN(c2ccc(-c3cc4c(ccn4C)c(C(=O)NCC4CCC(=O)N4)n3)cc2)CC1 (centres undefined),i,1%,10µM*,28µM*,40µM*,18%,12%,?
O=C(c1ccccc1)N1CCCC2(CN[S+](=O)([O-])c3cccnc3N2)C1 (centres undefined),/,/,/,4%,?,/,/,/
CC(=O)N1CCC(C2CCN(Cc3ccccc3C)C2)CC1 (centres undefined),3%,9%,i,-18%,-23%,/,/,/
CC(C)NC(=O)N1CCN(C(=O)C2CCNCC2)[C@@H](C(=O)N[C@H](Cc2c[nH]c3ccccc23)C(N)=O)C1,?,-1%,i,-9%,-7%,/,/,/
COC1CCOC2(CCN(C(=O)CCCc3ccccc3)CC2)C1 (centres undefined),i,-10%,6.3µM*,-5%,-19%,18%,?,?
Cc1ccc(NC(=O)N2CCC(CCNC(=O)CCC3CCCC3)CC2)cc1,-3%,0%,i,i,12%,/,/,/
COC1CCCOC12CCN(C(=O)CCCn1cncn1)CC2 (centres undefined),-6%,1%,i,i,2%,/,/,/
O=C(Cc1cccc(F)c1)N1CC(Oc2ccc(-c3nc(-c4ccccc4)no3)cc2)C1,i,7.9µM*,2µM*,-13%,?,13%,15%,?
CCn1ccc(C(=O)N2CC3CC(C2)[C@H]2CCCC(=O)N2C3)n1 (some centres undefined),i,2%,i,3%,2%,/,/,/
O=C(Nc1ccccc1)N1CC(Oc2cccc(-c3nc(-c4ccccc4)no3)c2)C1,i,-23%,?,?,?,/,/,/
Cc1ccc(-c2cc3c(=O)n(CCNC(=O)c4ccc(C)s4)ccn3n2)c(C)c1,i,0%,4.5µM*,?,?,27%,?,7µM*
CN(C)C[C@@H]1CN(S(C)(=O)=O)C[C@H]1NC(=O)CC1=CCCCC1,-24%,2%,i,-9%,-18%,/,/,/

# Bioassay records: PubChem, National Center for Advancing Translational Sciences (NCATS)
